Sampled rows, rich in hits. Any-hit rate of the full collection: about 2.7%.
HepG2 viability – kills HepG2 cells in TGF-b inhibitor counter-screen; HepG2 CAGA-GFP viability, ATP luminescence, 18 h; 410,000 compounds, 0.76% hits; Potency, µM (highest dose often 46.1 µM), inactives show at the top dose activity change, negative = cytotoxicity, usual class: cytotoxic; AID 588856
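CellTiter-Glo luminescence gave cytotoxicity after 18 hours at 37 degrees C. The cells were HepG2 CAGA-GFP in 1% FBS DMEM, stimulated with 500 pg/mL TGF-beta after compound addition. %Activity was normalised to no-cell wells (complete cell-killing) and DMSO (no toxicity), and curves were fitted and classified.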
TGFb SMAD3 inh – TGF-b pathway inhibition; Potency, µM (top dose mostly 46.1 µM), inactives show at the highest dose activity, negative = inhibition, hits mostly inhibitors; 410,000 compounds, 1.2% hits; AID 588855; HepG2 CAGA-GFP TGF-b/SMAD3 reporter, GFP fluorescence, 18 h; TGF-beta stimulated, 500 pg/mL final; also: % is scaled to controls: 0 for no effect and ±100 for the full control effect; nearly all actives have a fitted effect of over 65% in size
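Smad-responsive CAGA-GFP expression was quantified in HEPG2 cells exposed to compounds and 500 pg/mL final TGF-beta for 18 h at 37 degrees C; unstimulated wells defined full inhibition.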
ALOX12 inh – ALOX12 (human) lipoxygenase inhibition. P18054. purified 12hLO, xylenol orange hydroperoxide absorbance. Potency, µM (doses to about 108 µM), for the others: top-dose activity change, negative = inhibition, most hits filed as inhibitors. 580,000 compounds, 1.1% hits. AID 1671190; also: % is scaled to controls: 0 for no effect and ±100 for the full control effect
Target sequence (P18054 whole entry, looked up): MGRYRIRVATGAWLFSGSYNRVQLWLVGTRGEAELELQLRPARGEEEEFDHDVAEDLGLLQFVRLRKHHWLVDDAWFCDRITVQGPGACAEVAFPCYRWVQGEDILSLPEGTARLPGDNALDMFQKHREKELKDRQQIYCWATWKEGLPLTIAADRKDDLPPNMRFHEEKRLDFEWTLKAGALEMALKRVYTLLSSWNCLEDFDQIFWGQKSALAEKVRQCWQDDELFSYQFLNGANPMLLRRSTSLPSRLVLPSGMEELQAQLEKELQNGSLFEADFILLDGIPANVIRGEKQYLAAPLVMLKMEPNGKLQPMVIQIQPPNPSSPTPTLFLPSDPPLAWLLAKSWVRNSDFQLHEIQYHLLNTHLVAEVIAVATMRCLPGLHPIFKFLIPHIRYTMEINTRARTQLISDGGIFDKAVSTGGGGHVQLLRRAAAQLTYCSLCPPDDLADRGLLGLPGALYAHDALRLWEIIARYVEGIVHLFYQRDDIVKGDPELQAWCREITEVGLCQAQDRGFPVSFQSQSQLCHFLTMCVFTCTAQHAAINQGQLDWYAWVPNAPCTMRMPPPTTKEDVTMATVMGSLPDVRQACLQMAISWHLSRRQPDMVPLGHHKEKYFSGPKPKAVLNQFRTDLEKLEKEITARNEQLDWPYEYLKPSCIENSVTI
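Purified human 12hLO (150 nM final) in 25 mM Hepes, 0.01% Triton X-100, pH 7.0 was preincubated 15 min at room temperature with compound. Then 40 uM arachidonic acid was added, 30 min. Hydroperoxide was read by Fe-XO absorbance ratio 573/405 nm.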
ATXN2 expr inh – ATXN2 expression inhibition; AID 1745845; Potency, µM (doses to about 57 µM), for inactives: at the highest dose activity change, negative = inhibition, actives largely listed as inhibitors; 360,000 compounds, 0.72% hits; HEK-293 ATXN2-luciferase reporter, luminescence, 24 h; also: % is scaled to controls: 0 for no effect and ±100 for the full control effect; nearly all actives have a fitted effect of over 55% in size
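ATXN2-luciferase reporter cells (luciferase flanked by upstream and downstream ATXN2 gene portions) were treated 24 h at 37 °C with compounds at up to 57 uM. SteadyGlo luminescence gave expression; GF-AFC fluorescence gave viability.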
S2 tox – viability counter-screen for ATXN expression inhibitors | S2 cells (HEK-293 line with an ATXN2-luciferase reporter) viability, CellTiter-Fluor protease fluorescence, 24 h | Potency, µM (doses to about 56.7 µM), usual class: cytotoxic | 400,000 compounds, 0.49% hits | AID 651635; also: nearly all actives have a fitted effect of over 40% in size
* hit, by the source's call; i = inactive; ? = inconclusive; . = no result shown; [ ] = remark or other dose. Calls follow the shape of the dose curve; as a rule, active = well fitted curve in the direction sought with a large enough effect; inconclusive = small, poorly fitted or top-dose-only effect, or another doubt; inactive = no such curve, though single readings can be large; an effect the other way counts as inactive or inconclusive. Potency is read from the fitted curve at half-maximal effect.

SMILES	HepG2 viability	TGFb SMAD3 inh	ALOX12 inh	ATXN2 expr inh	S2 tox
COc1cc(CCNC2=CC(=O)c3ncccc3C2=O)ccc1O	2.5µM*	?	-25%	24µM*	.
CC1Cc2ccccc2N1S(=O)(=O)c1cccc(C(=O)NCc2ccncc2)c1 (stereo not given)	-31%	?	?	-13%	i
C#CCN1CCC(C(=O)NC2CCN(C(=O)C3CCCCC3)CC2)CC1	.	.	-21%	.	.
CCCCN(CCCC)c1ccc(Cn2ccc3ccccc32)cc1	-72%	18µM*	.	.	.
CSc1ccc(-c2ccc3c(c2)C(=O)N2CCN(C(=O)CC(C)(C)C)C[C@@H]2C(=O)N3)cc1	.	.	9%	.	.
O=C(/C(Cl)=C/N1CCN(C(c2ccccc2)c2ccccc2)CC1)C(F)(F)F	.	.	63%	.	.
CCCC(=O)N(C)CCOc1ccccc1	.	.	-1%	.	.
CCN(CC)C(=O)[C@H]1C[C@H](CC(=O)NCc2cccc(C(F)(F)F)c2)C(=O)N2CCc3c([nH]c4cc(CCC(=O)N(C)C)ccc34)[C@]12C	-3%	-24%	-1%	-3%	?
Cn1c(N)c(-c2csc(Nc3ccccc3)n2)c(=O)n(C)c1=O	.	.	45µM*	.	.
CC1CCN(C(=S)NCCc2ccccc2)CC1	3%	-12%	4%	48%	i
c1ccc(-n2ncc3c(N4CCCCC4)ncnc32)cc1	-26%	-4%	8%	13µM*	i
O=C(O)C(c1c[nH]c2cc(Br)ccc12)N1CCN(Cc2ccc(Cl)cc2Cl)CC1 (stereo not given)	.	.	40µM*	.	.
COc1ccccc1NC(=O)Nc1nc(C(N)Cc2ccc(C(F)(F)F)cc2)cs1 (stereo not given)	20µM*	?	?	-1%	.
O=C(C1CCC1)N1c2ccccc2CC1c1noc(C2CCOCC2)n1 (stereo not given)	.	.	43%	.	.
COC(=O)CCCn1cc(CN2CC(N3CCN(Cc4cccc(C)c4)CC3)CS2(=O)=O)nn1 (stereo not given)	.	.	7.1µM*	-3%	i
CCOc1cc(/C=C/C(=O)c2ccc(C)cc2)ccc1OCC(=O)N(C)C	-33%	?	-22%	?	?
CN1CCN(C(c2ccc(C(F)(F)F)cc2)c2ccc3cccnc3c2O)CC1 (stereo not given)	-26%	?	18µM*	7.9µM*	?
CC1(C)C(=O)Nc2ccccc2N1C(=O)Cn1ncc(Cl)c(Cl)c1=O	-22%	-10%	8%	.	20µM*
Cc1csc(NC(=O)c2sc3nc4c(c(C(F)(F)F)c3c2N)CCC4)n1	.	.	-2%[57.4 µM]	0.097µM*	.
O=c1[nH]nc(CNc2ccc(O)cc2)c2ccccc12	10µM*	?	5%	-8%	i
Cc1ccccc1CSCC(=O)NC(=O)NCc1ccco1	-2%	-15%	?	3%	i
COc1ccc(C(=O)c2nc3c(n2O)CCCC3)cc1OC	10%	-7%	8.9µM*	-12%	i
Cc1ccc(NC(=S)Nc2cccc3ccccc23)cc1F	-2%	-28%	40µM*	39%	i
CN(C)Cc1c(O)ccc2ccccc12	-1%	-15%	0%	38%	i
COc1ccc(NC(=O)CSc2nncn2Cc2ccco2)cc1	.	.	2%	.	.
SMILES	HepG2 viability	TGFb SMAD3 inh	ALOX12 inh	ATXN2 expr inh	S2 tox
O=c1c2ccc(Cl)cc2nc2n1CC/C2=C\c1cccc(O)c1	-14%	-12%	-10%	1%	i
CC(C)(C)c1ccc(C2CC2C(=O)N/N=C/c2ccsc2)cc1 (stereo not given)	.	.	38%	.	.
CCOc1ccc(C)cc1-n1nc2ccccc2n1	0%	13%	-4%	?	i
O=C(N/N=C/c1ccccc1F)c1csc2ccccc12	.	.	-13%	.	.
CN1CCN(c2ccc(NC(=O)c3ccc4ccccc4c3)cc2)CC1	-9%	-1%	?	14µM*	i
CC[N+](C)(CC)CC(=O)OCC1C(C)C=C(C)CC1C (stereo not given)	-20%	-1%	?	-6%	i
O=[N+]([O-])c1ccc(NN=Cc2cccc3ccccc23)nc1	-1%	-1%	?	-16%	i
N#Cc1c(N)c(-c2ccccc2)c(F)c2ccccc12	.	.	1%	.	.
CCOC(=O)c1ccc(N2C(=O)c3n[nH]c(-c4ccco4)c3C2c2ccc([N+](=O)[O-])cc2)cc1 (stereo not given)	-30%	?	-29%	?	?
CCc1nnc(NC(=O)c2nc(S(=O)(=O)Cc3ccc(C)cc3)ncc2Cl)s1	-183%	?	1%	?	.
S=C(NNC(=S)Nc1ccc(Cl)cc1)NNc1ccccc1	-33%	-11%	45µM*	.	i
Cc1cnc(C(=O)NCC23CCC=C2N(C)C(=O)CC3)cn1 (stereo not given)	.	.	5%	.	.
Cc1cc(OCCCN2CCC(C(O)(c3ccccc3)c3ccccc3)CC2)ccc1Br	.	.	?	32µM*	22µM*
CC(Sc1ncnc2nc[nH]c12)C(=O)Nc1ccc(Oc2ccccc2)cc1 (stereo not given)	.	.	6%	.	.
C[S+](=O)([O-])N1CC2(CCCN(Cc3ccc(Cl)cc3)C2)Cc2ccccc21 (stereo not given)	.	.	4%[6.33 µM]	.	.
C=CCNC(=O)[C@@H]1Cc2cn(Cc3nccn3C)c3cccc(c23)[C@H](CC(C)C)N1	.	.	104%[176 µM]	.	.
O=C(O)c1ccc(NC2(C(=O)O)CCCC2)cc1	2%	1%	14µM*	-2%	?
O=C(c1ccc(Cl)cc1)N1CCCCC(Sc2nnc(-c3ccc4c(c3)OCO4)o2)C1=O (stereo not given)	-30%	5%	0%	2.2µM*	i
CCc1ccc(NC2=CC(=O)C(=O)c3ccccc32)cc1	2.8µM*	2µM*	?	?	?
O=C(CC(CC(=O)c1ccccc1)c1cccs1)c1ccccc1	.	.	15%	.	.
C/C(=N\Nc1ccc(Cl)c(C(=O)O)c1)c1cccc2ccccc12	-22%	13%	-20%	4%	i
CNC(=O)[C@@H](c1ccc(Cl)cc1)N1CCC[C@H]1C(=O)NCCN1CCCC1	.	.	0%	.	.
CN(C)c1ccc(Sc2ccc3nc(N)nc(N)c3c2)cc1	0.32µM*	?	?	.	?
FC(F)(F)c1cnc(Sc2nnc3ccccn23)c(Cl)c1	.	.	-7%	.	.
COc1ccc(NC(=O)Cn2cc(S(=O)(=O)Cc3ccc(F)cc3)c3ccccc32)cc1OC	-14%	-13%	50µM*	.	.
CCc1ccc(NC(=O)c2cc(-c3ccc[nH]3)n[nH]2)cc1	.	.	28µM*	.	.
COc1ccc(C(=O)N2CCC(c3nc4ccccc4s3)CC2)cc1Cl	-31%	8.9µM*	-18%	?	?
CCCN1CNC(=S)N(c2ccc(C(=O)OCC)cc2)C1	-9%	-1%	0%	-3%	i
